Experimental data: PubChem BioAssay (Tox21)
Calls of active or inactive are those of the source. Calls come from the whole dose curve.
% is set by controls: 0 for no effect and ±100 for the full control effect.

Assay: qHTS assay to identify small molecule agonists of the estrogen related receptor (ERR) signaling pathway from Tox21 library (AID 1224849); note: nearly all actives have a fitted effect of over 15% in size
Conditions: ERR reporter cell line, ONE-Glo luciferase, 18 h; series mostly up to 92.4 µM
Source text: National Center for Advancing Translational Sciences [NCATS]
NIH Chemical Genomics Center [NCGC]
U.S. Environmental Protection Agency [EPA]
National Institutes of Environmental Health Sciences [NIEHS]
National Toxicology Program [NTP]
Estrogen related receptors (ERRs), the first orphan nuclear receptors discovered, play an important role in the control of cellular energy metabolism. ERRs are required for high-energy production in response to the environmental challenges. ERR-alpha was also identified as an adverse marker for breast cancer progression; ERR-alpha-positive tumors have a poor prognosis. To screen and to identify environmental compounds that perturb the ERR signaling pathways could provide valuable information for potential therapeutic or preventive measures in the treatment of metabolic disease. For identifying ERR agonists, ERR cell line (provided by NTP) has been used to screen Tox21 10K library.
The ERR cells were dispensed at 2,000 cells/5 ul/well in 1536-well white plates using a Multidrop dispenser. After the assay plates were incubated at a 37 C/5% CO2 incubator for 6 hours, 23 nL of compounds dissolved in DMSO, positive and negative controls or DMSO only was transferred to the assay plate by a pin tool. The plates were incubated at 37 C for 18 hours. 4 ul/well of One-Glo reagent was added into the assay plates using a Flying Reagent Dispenser. After 30-minute incubation at room temperature, the luminescence intensity in the plates was measured using a ViewLux plate reader.
With `CCCCCCCCC(=O)OCC` the outcome was “inactive”. For `CC(C)COC(=O)/C=C/c1ccccc1`, the outcome was “inactive”. In the case of `CC(=O)OCCCc1ccccc1`, the outcome is reported as “inactive”. For `C=CCOCC(CO)(COCC=C)COCC=C`, the outcome was “inactive”. For `CC1CCC(C(C)(C)S)C(=O)C1` (stereo not given), the outcome was “inactive”. With `Nc1ccc(C(=O)OCC(O)CO)cc1` (stereo not given) the outcome was “inactive”. For `O=C(O)c1ccc(OCCN2CCCCC2)cc1`, the outcome was “inactive”. For `CC(C)(CO)[C@@H](O)C(=O)NCCCO`, the outcome was “inactive”. For `NC(=O)C1(N2CCCCC2)CCN(CCCC(=O)c2ccc(F)cc2)CC1`, the outcome was “inactive”. In the case of `C1=CCC(c2ccccc2)CC1` (stereo not given), the outcome is reported as “inactive”. In the case of `CCN(CCO)c1cccc(C)c1`, the outcome is reported as “inactive”. For `c1ccccc1`, the outcome was “inactive”. In the case of `CC(=O)c1ccc2c(c1)CCCC2`, the outcome is reported as “inactive”. In the case of `CC(Cl)COP(=O)(OCC(C)Cl)OCC(C)Cl` (stereo not given), the outcome is reported as “inactive”. In the case of `F[Si-2](F)(F)(F)(F)F`, the outcome is reported as “inactive”. For `O=C(O)CCNC(=O)c1ccccc1`, the outcome was “inactive”. For `CC(C)SCc1ccco1`, the outcome was “inactive”. With `CCCCOC(=O)C(C)OC(=O)CCC` (stereo not given) the outcome was “inactive”. With `COc1cc(C=O)ccc1OC(=O)C(C)C` the outcome was “inactive”. For `CN(C)CCOCCN(C)CCO`, the outcome was “inactive”. In the case of `CNCc1ccccc1`, the outcome is reported as “inactive”. For `Cc1ccccc1C`, the outcome was “inactive”. For `CCCOC(=O)CCCCC(=O)OCCC`, the outcome was “inactive”. In the case of `Nc1ccc(/C=C/c2ccc(N)cc2S(=O)(=O)O)c(S(=O)(=O)O)c1`, the activity change, positive = activation is reported as 2.43% [at 0.349 µM] (inactive). With `Cc1cccc(Nc2ccncc2S(=O)(=O)NC(=O)NC(C)C)c1` the outcome was “inactive”. For `Cc1ccccc1C(=O)N1CC/C(=N\OS(=O)(=O)O)c2ccc(Cl)cc21`, the outcome was “inactive”. For `CCCCC(C)C(=O)O` (stereo not given), the outcome was “inactive”. With `O=CO` the activity change, positive = activation was -1.2% [at 8.39 µM] (inactive). For `CCCCCCCCCCCCCCCCI`, the activity change, positive = activation was 2.23% [at 19 µM] (inactive). For `CC(=O)OC[C@H]1O[C@@H](OC(C)=O)[C@H](OC(C)=O)[C@@H]1OC(C)=O`, the outcome was “inactive”. For `Cc1nc(C)nc(N2C[C@@H](C)N(c3ccnc([C@@H](C)O)n3)[C@@H](C)C2)n1`, the outcome was “inactive”. With `Cn1c(=O)c2c(ncn2CC2OCCO2)n(C)c1=O` the outcome was “inactive”. In the case of `O=C(O)/C=C/c1ccccc1`, the outcome is reported as “inactive”. In the case of `CCCCCCCCCCC`, the outcome is reported as “inactive”. With `NS(=O)(=O)c1ccccc1OC(F)(F)F` the outcome was “inactive”. For `CCCCOC(=O)C(=O)OCCCC`, the outcome was “inactive”. For `Cc1c(C(C)C)c(=O)n(-c2ccccc2)n1C`, the outcome was “inactive”. In the case of `C=C(C)C(=O)OCCCCCCOC(=O)C(=C)C`, the outcome is reported as “inactive”. For `O=C(Oc1ccccc1C(=O)O)c1ccccc1O`, the outcome was “inactive”. In the case of `COc1ccc(NS(=O)(=O)c2ccc(N)cc2)nn1`, the outcome is reported as “inactive”.
